Test results taken from publication PMC5540273 (PLoS ONE, 2017).
Read-outs that look alike come from different tables or passages of the source.

Experiments:
[1] = system: JAK1(JH2domain-pseudokinase); details: concentration: 1 μM, replicates: in singlicate; n = 1
[2] = system: JAK2(JH1domain-catalytic); details: concentration: 1 μM, replicates: in singlicate; n = 1
[3] = system: JAK3(JH1domain-catalytic); details: concentration: 1 μM, replicates: in singlicate; n = 1
JNK1 = system: T1, JNK1; details: concentration: 1 μM, replicates: in singlicate; n = 1
T1 construct: gene MAPK8

JNK2 = system: T2, JNK2; details: concentration: 1 μM, replicates: in singlicate; n = 1
T2 construct: gene MAPK9

JNK3 = system: T3, JNK3; details: concentration: 1 μM, replicates: in singlicate; n = 1
T3 construct: gene MAPK10

KIT-autoinhibited = details: concentration: 1 μM, replicates: in singlicate; n = 1
KIT = details: concentration: 1 μM, replicates: in singlicate; n = 1
LATS1 = details: concentration: 1 μM, replicates: in singlicate; n = 1
LATS2 = details: concentration: 1 μM, replicates: in singlicate; n = 1
LCK = details: concentration: 1 μM, replicates: in singlicate; n = 1
LIMK1 = details: concentration: 1 μM, replicates: in singlicate; n = 1
LIMK2 = details: concentration: 1 μM, replicates: in singlicate; n = 1
LKB1 = system: T4, LKB1; details: concentration: 1 μM, replicates: in singlicate; n = 1
T4 construct: gene STK11

LOK = system: T5, LOK; details: concentration: 1 μM, replicates: in singlicate; n = 1
T5 construct: gene STK10

LRRK2 = details: n = 1
LTK = details: n = 1
LYN = details: concentration: 1 μM, replicates: in singlicate; n = 1
LZK = system: T6, LZK; details: concentration: 1 μM, replicates: in singlicate; n = 1
T6 construct: gene MAP3K13

MAK = details: concentration: 1 μM, replicates: in singlicate; n = 1
[4] = concentration: 1 μM, replicates: in singlicate
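Also: KINOMEscan kinase panel screen.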

SMILES: CN(c1ccc(NC(=O)N2CCN(CCCN3CCOCC3)CC2)cc1)c1ccnc(Nc2ccc(CS(C)(=O)=O)cc2)n1.Cl [GW830899]
- %Inh [1]: 44%
- %Inh [2]: 65%
- %Inh [3]: 14%
- %Inh (JNK1): 46%
- %Inh (JNK2): 0%
- %Inh (JNK3): 0%
- %Inh (KIT-autoinhibited): 0%
- %Inh (KIT): 98.8%
- %Inh (LATS1): 0%
- %Inh (LATS2): 0%
- %Inh (LCK): 16%
- %Inh (LIMK1): 2%
- %Inh (LIMK2): 6%
- %Inh (LKB1): 0%
- %Inh (LOK): 72%
- %Inh (LRRK2; [4]): 0%
- %Inh (LTK; [4]): 0%
- %Inh (LYN): 0%
- %Inh (LZK): 0%
- %Inh (MAK): 0%

SMILES: Nc1cccc(-c2ccc3c(N)n[nH]c3c2)c1 [GSK2193613]
- %Inh [1]: 12%
- %Inh [2]: 8%
- %Inh [3]: 0%
- %Inh (JNK1): 18%
- %Inh (JNK2): 13%
- %Inh (JNK3): 3%
- %Inh (KIT-autoinhibited): 83%
- %Inh (KIT): 23%
- %Inh (LATS1): 0%
- %Inh (LATS2): 27%
- %Inh (LCK): 9%
- %Inh (LIMK1): 0%
- %Inh (LIMK2): 12%
- %Inh (LKB1): 12%
- %Inh (LOK): 0%
- %Inh (LRRK2; [4]): 0%
- %Inh (LTK; [4]): 0%
- %Inh (LYN): 0%
- %Inh (LZK): 0%
- %Inh (MAK): 18%

SMILES: Cl.O=C(Nc1ccc(Oc2ccc3[nH]c(NC(=O)c4ccco4)nc3c2)cc1)Nc1cc(C(F)(F)F)ccc1F [GW683134]
- %Inh [1]: 0%
- %Inh [2]: 43%
- %Inh [3]: 0%
- %Inh (JNK1): 15%
- %Inh (JNK2): 33%
- %Inh (JNK3): 0%
- %Inh (KIT-autoinhibited): 1%
- %Inh (KIT): 100%
- %Inh (LATS1): 30%
- %Inh (LATS2): 0%
- %Inh (LCK): 98.4%
- %Inh (LIMK1): 17%
- %Inh (LIMK2): 0%
- %Inh (LKB1): 0%
- %Inh (LOK): 99.7%
- %Inh (LRRK2; [4]): 65%
- %Inh (LTK; [4]): 74%
- %Inh (LYN): 70%
- %Inh (LZK): 0%
- %Inh (MAK): 19%

SMILES: Cc1cccc(Nc2nc(N[C@H]3CCCC[C@H]3N)ncc2C(N)=O)c1.Cl [GSK986310]
- %Inh [1]: 91.4%
- %Inh [2]: 87%
- %Inh [3]: 80%
- %Inh (JNK1): 62%
- %Inh (JNK2): 36%
- %Inh (JNK3): 27%
- %Inh (KIT-autoinhibited): 0%
- %Inh (KIT): 37%
- %Inh (LATS1): 18%
- %Inh (LATS2): 7%
- %Inh (LCK): 47%
- %Inh (LIMK1): 15%
- %Inh (LIMK2): 18%
- %Inh (LKB1): 0%
- %Inh (LOK): 0%
- %Inh (LRRK2; [4]): 21%
- %Inh (LTK; [4]): 52%
- %Inh (LYN): 34%
- %Inh (LZK): 0%
- %Inh (MAK): 27%

SMILES: COC(=O)Nc1nc2ccc(Oc3ccc(CC(=O)Nc4cc(C(F)(F)F)ccc4F)cc3)cc2[nH]1 [GW680903]
- %Inh [1]: 0%
- %Inh [2]: 7%
- %Inh [3]: 0%
- %Inh (JNK1): 1%
- %Inh (JNK2): 6%
- %Inh (JNK3): 0%
- %Inh (KIT-autoinhibited): 8%
- %Inh (KIT): 100%
- %Inh (LATS1): 12%
- %Inh (LATS2): 0%
- %Inh (LCK): 22%
- %Inh (LIMK1): 1%
- %Inh (LIMK2): 7%
- %Inh (LKB1): 0%
- %Inh (LOK): 78%
- %Inh (LRRK2; [4]): 33%
- %Inh (LTK; [4]): 0%
- %Inh (LYN): 7%
- %Inh (LZK): 28%
- %Inh (MAK): 37%

SMILES: CN(C)c1ncnc2nc[nH]c12 [SKF-31736]
- %Inh [1]: 34%
- %Inh [2]: 0%
- %Inh [3]: 30%
- %Inh (JNK1): 23%
- %Inh (JNK2): 0%
- %Inh (JNK3): 0%
- %Inh (KIT-autoinhibited): 19%
- %Inh (KIT): 0%
- %Inh (LATS1): 0%
- %Inh (LATS2): 0%
- %Inh (LCK): 0%
- %Inh (LIMK1): 0%
- %Inh (LIMK2): 0%
- %Inh (LKB1): 0%
- %Inh (LOK): 2%
- %Inh (LRRK2; 1 µM): 0%
- %Inh (LTK; [4]): 0%
- %Inh (LYN): 0%
- %Inh (LZK): 8%
- %Inh (MAK): 0%

SMILES: CS(=O)(=O)c1cccc(CNc2nc(Nc3ccc4c(c3)CCC(=O)N4)ncc2C(F)(F)F)c1
- %Inh [1]: 94.3%
- %Inh [2]: 99.6%
- %Inh [3]: 100%
- %Inh (JNK1): 49%
- %Inh (JNK2): 27%
- %Inh (JNK3): 48%
- %Inh (KIT-autoinhibited): 30%
- %Inh (KIT): 44%
- %Inh (LATS1): 0%
- %Inh (LATS2): 0%
- %Inh (LCK): 0%
- %Inh (LIMK1): 0%
- %Inh (LIMK2): 0%
- %Inh (LKB1): 34%
- %Inh (LOK): 0%
- %Inh (LRRK2; [4]): 16%
- %Inh (LTK; [4]): 0%
- %Inh (LYN): 16%
- %Inh (LZK): 0%
- %Inh (MAK): 0%

SMILES: Cn1cc(-c2cnc(N)c3c(-c4ccc5c(c4)CCN5C(=O)Cc4ccccc4)csc23)cn1 [GSK2593074]
- %Inh [1]: 0%
- %Inh [2]: 26%
- %Inh [3]: 0%
- %Inh (JNK1): 13%
- %Inh (JNK2): 0%
- %Inh (JNK3): 0%
- %Inh (KIT-autoinhibited): 32%
- %Inh (KIT): 100%
- %Inh (LATS1): 1%
- %Inh (LATS2): 23%
- %Inh (LCK): 93.8%
- %Inh (LIMK1): 49%
- %Inh (LIMK2): 55%
- %Inh (LKB1): 0%
- %Inh (LOK): 98.9%
- %Inh (LRRK2; [4]): 3%
- %Inh (LTK; 1 µM): 0%
- %Inh (LYN): 65%
- %Inh (LZK): 0%
- %Inh (MAK): 0%
